According to PubChem BioAssay AID2796 (The Scripps Research Institute Molecular Screening Center, 2010):
Among all 320,000 compounds or so, about 8,000 (2.5%) were called active. The sample holds actives, similar compounds and a random draw of the others, so the mix is not that of the screen. Unmarked numbers belong to inactive results. Rule as the data show it: active = activation above about 47%; inactive = the rest.

Biological target: Aryl hydrocarbon receptor (Homo sapiens) (UniProt P35869)
Experiment: AHR activators, primary screen, cell-based, luminescence, luciferase reporter, human (AID 2796);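 also: 0% = vehicle wells and 100% = reference agonist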
Details: AHR-responsive luciferase reporter cells, at 5 µM, hits give high values

Chain of Aryl hydrocarbon receptor (Homo sapiens) (P35869 whole entry, looked up): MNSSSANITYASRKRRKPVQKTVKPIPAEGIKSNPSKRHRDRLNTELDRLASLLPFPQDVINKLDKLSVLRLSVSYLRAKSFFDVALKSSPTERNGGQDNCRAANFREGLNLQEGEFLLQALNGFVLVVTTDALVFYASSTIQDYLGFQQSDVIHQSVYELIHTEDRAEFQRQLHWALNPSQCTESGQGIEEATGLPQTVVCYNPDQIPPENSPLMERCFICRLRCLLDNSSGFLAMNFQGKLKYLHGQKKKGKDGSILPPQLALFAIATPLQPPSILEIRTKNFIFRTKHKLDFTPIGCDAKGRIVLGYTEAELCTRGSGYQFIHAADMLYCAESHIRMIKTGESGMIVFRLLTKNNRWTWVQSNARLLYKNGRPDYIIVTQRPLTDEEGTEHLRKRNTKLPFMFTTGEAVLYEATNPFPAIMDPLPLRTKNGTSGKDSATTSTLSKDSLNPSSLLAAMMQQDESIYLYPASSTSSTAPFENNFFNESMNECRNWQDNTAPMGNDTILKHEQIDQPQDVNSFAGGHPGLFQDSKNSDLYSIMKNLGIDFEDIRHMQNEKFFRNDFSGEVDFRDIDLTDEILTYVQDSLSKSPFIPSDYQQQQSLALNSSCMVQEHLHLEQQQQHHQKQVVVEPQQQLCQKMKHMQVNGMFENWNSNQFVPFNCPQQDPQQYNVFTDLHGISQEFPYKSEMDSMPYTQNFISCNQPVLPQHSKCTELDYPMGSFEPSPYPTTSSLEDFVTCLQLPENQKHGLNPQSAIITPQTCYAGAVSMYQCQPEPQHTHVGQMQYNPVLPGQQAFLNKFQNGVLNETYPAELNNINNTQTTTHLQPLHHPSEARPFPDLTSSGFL

Compound | activation
COc1ccc(Cl)cc1C(=O)Nc1ccc(N(C)C(C)=O)cc1 | 81.3% (active)
CC(C)N(Cc1nnc(-c2ccccc2Br)o1)C(=O)c1cc(Cl)nc2ccccc12 | 18.6%
CC(Sc1nncn1C)C(=O)NCCC1=CCCCC1 (stereo not given) | -0.01%
O=c1[nH]c(=S)[nH]c2[nH]c(=S)[nH]c12 | 0%
Cc1ccc(C(=O)NCC(=O)OCC(=O)NC2CCCCCCC2)cc1 | 0.7%
Cn1nc(-c2ccc(Cl)cc2)c2cc(C(=O)NCc3ccco3)sc21 | 79.7% (active)
COc1cc(OC)c(C(=O)NCc2ccc3c(c2)OCO3)cc1OC | 14%
O=C1c2ccccc2C(=O)C1c1ccccc1F | 1.57%
CCC(c1nnnn1Cc1ccco1)N(CCc1ccccc1)Cc1cc2cccc(C)c2[nH]c1=O (stereo not given) | 19.4%
CC(C)CC(=O)c1c[nH]c(C(=O)NCc2ccccc2)c1 | 5.43%
CCOC(=O)/C=C/CN(C(=O)OC(C)(C)C)S(=O)(=O)N1CC=CC1 | -1.1%
Cc1cc(C(=O)COc2ccccc2[N+](=O)[O-])c(C)n1-c1cccc(S(=O)(=O)N2CCOCC2)c1 | 10.1%
CCNC(=O)c1sccc1-n1cccc1 | 0.75%
COc1ccc(OCc2cc(C(=O)N3CCCC3)no2)c2ccccc12 | 50.9% (active)
CSc1ccc(C#N)cc1NC(=O)c1ccc(Cl)cc1 | 96.9% (active)
O=C(NCc1ccc2c(c1)OCO2)c1cc([N+](=O)[O-])ccc1N1CCOCC1 | -0.76%
CC1=CC=CC2=N/C(=N\S(=O)(=O)c3ccc(F)cc3F)c3ccccc3CN12 | 68.7% (active)
CCN(Cc1nc2ccccc2c(=O)[nH]1)Cc1cc(=O)oc2cc(C)c(C)cc12 | 0.64%
COc1ccc(CCNC(=O)CCc2cn(C)c3ccccc23)c(OC)c1 | 48.4% (active)
N#Cc1ccc(OCCN2C(=O)NC3(CCSC3)C2=O)cc1 (stereo not given) | -2.11%
CCOC(=O)Cc1ncccc1C(=O)Nc1ccc(OC(F)(F)F)cc1 | 78.1% (active)
CC(=O)Nc1ccc(S(=O)(=O)NC(C)C(=O)OCCOc2ccc(F)cc2)cc1 (stereo not given) | -0.37%
CN(C)c1ccc(/C=N/Nc2cc(N3CCOCC3)nc(N3CCOCC3)n2)cc1 | 7.92%
O=C(CNC(=O)c1cc(=O)[nH]c2ccccc12)Nc1ccc(F)c(F)c1 | 70.8% (active)

Compound | activation
COc1ccc(N(CC(=O)N2CCOCC2)S(=O)(=O)c2ccccc2)cc1Cl | 0.59%
Cc1nc2ccccc2c(=O)n1NC(=O)c1ccccc1 | -1.87%
Cc1cccc(N(C)C(=O)c2cc3c(=O)[nH]c4ccc(C)cc4c3s2)c1 | 39%
Cc1ccc(-n2nc(C)c(/C=N/NC(=O)c3cccs3)c2Cl)cc1 | 11.5%
COC(=O)c1[nH]c2ccccc2c1NC(=O)CN1CCCc2ccccc21 | 74.4% (active)
CCOc1ccc2[nH]c(C(=O)N/N=C/c3cccc(OC)c3OC)cc2c1 | 33%
Fc1cccc(CSc2nnc3ccc(-c4ccncc4)nn23)c1 | 4.81%
COc1ccc(-c2cc(C(=O)NCCCN3CCCC3=O)c3ccccc3n2)cc1OC | 11.6%
O=[N+]([O-])c1ccc2[nH]c3c(c2c1)CCCC3O (stereo not given) | -1.41%
COc1ccc(CCc2nc(-c3cccs3)no2)cc1 | 1.87%
COCCN(C(=O)CCC(=O)Nc1nccs1)C(C(=O)NC(C)(C)C)c1ccc(Cl)cc1 (stereo not given) | 0.14%
CCOC(=O)C1(CCOc2ccccc2)CCN(Cc2cc(OC)cc(OC)c2)CC1 | 7.35%
Cc1c(C(=O)NCC(c2ccco2)N2CCCC2)oc2ccc(Cl)cc12 (stereo not given) | 91.5% (active)
Cn1c2ccccc2n2c(=O)c(=O)n(CC(=O)c3ccc(F)cc3)nc12 | 0.34%
O=C(CCn1c(=S)[nH]c2cc3c(cc2c1=O)OCO3)NCc1ccc(Cl)cc1 | -0.55%
O=C(Nc1nnc(C2CC2)s1)c1cc(Cl)sc1Cl | 63.3% (active)
N#CC1=C(N)Oc2c(sc3ccccc23)C1c1ccco1 (stereo not given) | 74.7% (active)
O=C(Nc1cc(C(F)(F)F)ccc1Cl)C(=O)N1CCCCC1 | 4.43%
CCCCC(=O)Nc1ccc(C(=O)Nc2cc(C(F)(F)F)ccc2Cl)cc1 | 140% (active)
CCCn1c(C(O)c2ccc(OCC)cc2)nc2ccccc21 (stereo not given) | 0.65%
CN(c1ccc(OCC(=O)OCC(=O)Nc2cccc([N+](=O)[O-])c2)cc1)S(=O)(=O)c1ccc(F)cc1 | 2%
COc1cc(NC(=O)C2CCN(c3cnccn3)CC2)cc(OC)c1 | 5.78%
c1ccc2c(c1)CCc1snnc1-2 | 2.81%
O=C(c1ccc(F)cc1)N1CCCC(C(=O)N2CCCCC2)C1 (stereo not given) | -0.02%

Compound | activation
CC(=O)c1sc2nc(SCC(=O)N3CCCCC3)[nH]c(=O)c2c1C | 15.1%
CC1CCc2c(sc3nc4n(c(=O)c23)CCS4)C1 (stereo not given) | -1.18%
Cn1c(=O)c2c(SCC(=O)N3CCOCC3)nc(C3CC3)nc2n(C)c1=O | 7.71%
CCCNC(=O)c1cnc(-c2ccccc2)nc1-c1ccccc1 | 3.22%
CC(C)NC(=S)Nc1cccc2cnccc12 | 15%
CCCCNC(=O)CSc1nc2n[nH]c(C)c2c(=N)n1-c1cccc(Cl)c1C | 13.7%
CCOC(=O)[C@H]1[C@H]2COc3ccccc3[C@@H]2N2C(=O)CN(Cc3ccccc3)C(=O)[C@@]12C | 0.71%
Cc1nc(-c2ccc(Cl)cc2)sc1C(=O)CBr | 54.9% (active)
O=C(Nc1cccnc1)c1ccc(Cl)c([N+](=O)[O-])c1 | -0.85%
COc1ccc(CCNS(=O)(=O)c2ccc(Cl)s2)cc1OC | 1.04%
O=C(CCNC(=O)c1ccccc1)Nc1nc2ccccc2s1 | 24.7%
O=S(=O)(Nc1ccc(-n2cnnn2)cc1)c1ccc(Cl)cc1 | 1.5%
O=C1CCCCC1Sc1ccc(Cl)cc1[N+](=O)[O-] (stereo not given) | 14.3%
CC(=O)NS(=O)(=O)c1ccc(NC(=O)/C=C/c2ccccc2Cl)cc1 | 7.35%
Cc1ccccc1NCC(=O)N/N=C\c1ccc([N+](=O)[O-])s1 | 56.7% (active)
O=C(Cn1ncc(N2CCCC2)c(Br)c1=O)c1ccc(Cl)cc1 | 3.04%
CNS(=O)(=O)c1ccc(C(=O)NCC(=O)NCCc2ccc3c(c2)OCCO3)cc1 | -1.1%
CC(=O)Nn1cc2c(=O)n(C)c(=O)n(C)c2c1 | 1.7%
COc1ccc(/C=N\NC(=O)c2sc(N)nc2C)cc1OC | 77.3% (active)
OCCNc1nc(Nc2ccc(Cl)c(Cl)c2)nc2ccccc12 | 124% (active)
COc1cccc2cc(C(N)=O)/c(=N\NC(=O)c3ccccc3)oc12 | 8.63%
CC(=O)c1nn(-c2cccc(C(F)(F)F)c2)c(=O)[nH]c1=O | 0.72%
N#CCCCn1c(O)c(N=NC(=O)C(O)c2ccccc2)c2ccccc21 (stereo not given) | 6.74%
O=C(CCCOc1ccccc1)NCc1ccco1 | 1.62%

Compound | activation
Cc1cc(C)nc(SCc2nnc(SCC(=O)OC3CCCCC3)o2)n1 | 0.2%
COc1cccc(-c2nn(C)c3sc(C(=O)N4CCN(c5ccccc5)CC4)cc23)c1 | 9.25%
COc1ccc(OC)c2sc(NC(=O)C3COc4ccccc4O3)nc12 (stereo not given) | 50.9% (active)
O=C(Nc1ccc2c(c1)OCCO2)C1CCCN(c2ncccn2)C1 (stereo not given) | 20.4%
CC(NC(=O)Nc1ccc2c(c1)OCO2)c1ccncc1 (stereo not given) | 29.5%
COc1cccc2sc(N(CCCN(C)C)C(=O)C(c3ccccc3)c3ccccc3)nc12 | -0.96%
CCN(C(=O)Cc1nc(N)n[nH]1)C1(C(=O)Nc2ccccc2)CCCCC1 | 1.44%
CCC(c1nnnn1C1CCCC1)N(Cc1cccs1)Cc1cc2cccc(C)c2[nH]c1=O (stereo not given) | 54.6% (active)
O=C(Cc1ccccc1)N/N=C/c1ccc(Cl)cc1Cl | 1.3%
O=C(CCCCCN1C(=O)c2cccc3cccc(c23)C1=O)NCc1ccco1 | 76.8% (active)
Cc1ccc(Br)c(NS(=O)(=O)c2cccc(C(=O)N3CCNC(=O)C3)c2)c1 | 1.33%
CCc1noc(C)c1C(=O)Nc1nc2ccc(OC)cc2s1 | 1.93%
CC(c1ccco1)N(C(=O)COc1ccccc1[N+](=O)[O-])c1ccccn1 (stereo not given) | 1.97%
Cc1ccc2nc(C)cc(N/N=C/c3ccc(F)cc3)c2c1 | 10.9%
CNC(=S)NNC(=O)c1oc2nc(-c3ccccc3)cc(-c3ccco3)c2c1N | 15.9%
Brc1ccc(C2=CC(c3ccco3)n3ncnc3N2)cc1 (stereo not given) | 95.6% (active)
COc1ccc(CN2CCCC(C(=O)N3CCCCC3)C2)cc1 (stereo not given) | -0.87%
O=S(=O)(Nc1ccc(Oc2ncccn2)c(Cl)c1)c1ccc(F)cc1 | -0.48%
C/C(=N\NC(=O)c1cccc([N+](=O)[O-])c1)c1cccnc1 | 43%
CCC(CO)Oc1cc(NC(=O)c2cccc3ccccc23)c2ncn(C(C)C)c2c1 (stereo not given) | 5.86%
O=C(CNC(=O)c1ccc(F)cc1)c1ccccc1 | 3.71%
COc1ccccc1NC(=O)C(C)OC(=O)c1ccc(-n2cnnn2)cc1 (stereo not given) | -0.41%
Cc1cc(=O)[nH]c(N/N=C/c2ccc3c(c2)OCCO3)n1 | 14.6%
